Measured values taken from ChEMBL document CHEMBL3988442, “University of Dundee, Small-Polar-MMV Screening Library” (2021).
In all, about 69,000 compounds went through this assay and about 950 (1.4%) showed an effect of 50% or more. The list comes from a sample in which strong results are over-represented; it also holds similar structures and randomly drawn compounds.

The compounds below were run on Mycobacterium tuberculosis (assay: Cornell M. t heat shock assay; note: in the data most compounds retested in dose-response had high values).
Type: functional, organism-based
Set-up: dose or concentration left out as unconfirmed

Row | Compound | Percent Effect [%]
1 | COc1ccc(C(CNS(=O)(=O)c2cn(C)nc2C)N2CCCC2)cc1.Cl (configuration not stated) | -8.275
2 | Cc1cc(Nc2cnccn2)cc(C2CCCN2)n1 (configuration not stated) | -16.58
3 | CC(C)c1cc(NCC(O)c2ccccn2)n2nccc2n1 (configuration not stated) | 105.1
4 | O=C(N[C@@H]1CN(Cc2ccoc2)C[C@@H]2CCCO[C@@H]21)C1CCC1 | 51.5
5 | Cn1c(CCN2CCN(c3ccc(O)cc3)CC2)nc2ccccc21 | -8.24
6 | CCCC(=O)N(CCCN1CCOCC1)c1nc2c(C)ccc(Cl)c2s1.Cl | 99.14
7 | COCCO[C@@H]1CCN(C(=O)c2ccc(C)o2)[C@@H]1Cc1cnn(C)c1 | 11.53
8 | CN1CCCC(c2n[nH]c3ncccc23)C1 (configuration not stated) | -10.45
9 | CCc1[nH]c2c(CNc3nccc(N)n3)cc(F)cc2c1C | 15.63
10 | O=C1NCC2(CCCN(C(=O)CCn3cnc4ccccc43)CC2)O1 (configuration not stated) | -31.86
11 | Cc1cnn(CC2CCCN2Cc2noc(C)n2)c1 (configuration not stated) | -1.003
12 | CCn1ncc2c1C(COCC1CC1)CN(c1ccc(C)nn1)C2.O=C(O)C(F)(F)F.O=C(O)C(F)(F)F (configuration not stated) | 28.05
13 | CC(C)n1ccnc1CN1CCOC(CCc2ccccc2)C1 (configuration not stated) | -0.01061
14 | CC(C)c1ccc(CN2C(=O)C3(CCNCC3)Nc3ccccc32)cc1 | 76.57
15 | CC1CCN(CCCNC(=O)NC(C)c2nncn2C)CC1 (configuration not stated) | 68.75
16 | O=C(NC1CC1)[C@@H]1CCO[C@@H]2CCN(Cc3ccsc3)C[C@H]21.O=C(O)C(F)(F)F | -0.7242
17 | Cc1cccc(CN2C[C@@H]3COC[C@]3(COCC(=O)N(C)C)C2)n1.O=C(O)C(F)(F)F.O=C(O)C(F)(F)F | -9.127
18 | COc1ncc(NCc2ccsc2)cc1C(N)=O | -17.59
19 | CCn1cc(S(=O)(=O)N(C)Cc2c(Br)cnn2CC)c(C)n1 | -19.54
20 | CNc1oc(-c2ccc(S(=O)(=O)N(C)C)o2)nc1C#N | -18.56
21 | O=S(=O)(NCCNc1ccc(-n2cccc2)nn1)c1cccs1 | 103.8
22 | Cn1cc(C2CCCN2CCc2nc3ccccc3c(=O)[nH]2)cn1 (configuration not stated) | 2.636
23 | CCCc1cc(=O)n(CC(=O)NCCOC)c(-n2nc(C)cc2C)n1 | 103.9

Row | Compound | Percent Effect [%]
24 | O=C(N[C@@H]1CN(Cc2c[nH]nc2-c2ccccc2)C[C@H]1O)c1cc[nH]n1 | 1.707
25 | O=C(NC1(c2nccs2)CCCC1)c1cc(C2CC2)on1 | 7.107
26 | Cn1c(CNc2c(F)cccc2-n2cccn2)cc(=O)n(C)c1=O | 6.656
27 | CC(=O)N1CCC[C@@H](NCc2cccc(F)c2)[C@@H]1c1ccc(C)s1.Cl | 4.639
28 | Cc1ccc(NCc2ccc(C#N)cc2)c(CN(C)C)c1 | -24.71
29 | Cc1cc(NCc2ccc(O)cc2)n2nc(C)cc2n1 | 21.53
30 | Cn1cnc(S(=O)(=O)N2CC3(CCN(CC4CC4)C3)C2)c1.O=C(O)C(F)(F)F.O=C(O)C(F)(F)F | 2.143
31 | Cn1cccc1C(=O)N1CC[C@@H]2[C@@H]1CC(=O)N2CCN1CCOCC1.O=C(O)C(F)(F)F | -25.84
32 | Cc1ncccc1NC(=O)[C@@H]1CCO[C@@H]2CCN(c3ccccc3)C[C@@H]21.O=C(O)C(F)(F)F.O=C(O)C(F)(F)F | 12.9
33 | O=C(O)C(F)(F)F.O=C(O)C(F)(F)F.c1cncc(C2COC3(CCN(Cc4nccs4)CC3)C2)c1 (configuration not stated) | -9.404
34 | O=C(Nc1cccc2c1CCCC2)C1CCCN1c1nccs1 (configuration not stated) | 50.83
35 | O=C(Nc1cccc(N2CCCC2)c1)C1CCCN1c1nccs1 (configuration not stated) | 5.051
36 | Cc1ccc(C2(CN3CCN(Cc4cnc(C)n4C)CC3)CC2)cc1.Cl | -8.472
37 | O=C(O)C(F)(F)F.O=C1NCCN(CC2CC2)C12CCN(Cc1ccccc1)CC2 | -29.41
38 | COCCn1ccc2ccc(C(=O)O)cc21 | -0.8971
39 | CCn1ncc2c1CN(C(=O)c1cscn1)CC2COC.O=C(O)C(F)(F)F (configuration not stated) | 5.615
40 | CCCN1CCC2(CC1)CN(C(=O)c1cccnc1)c1ccc(F)cc12.O=C(O)C(F)(F)F.O=C(O)C(F)(F)F | 1.02
41 | Cc1nsc(NCCNS(=O)(=O)c2ccccc2)n1 | -4.682
42 | Cc1oncc1C(=O)N[C@@H]1CN(Cc2ccoc2)C[C@@H]2CCCO[C@@H]21.O=C(O)C(F)(F)F | 44.61
43 | Cn1ncc2c1CN(Cc1ccc(F)cc1)CC2COCC1CC1.O=C(O)C(F)(F)F.O=C(O)C(F)(F)F (configuration not stated) | -18.92
44 | Cl.N[C@@H](Cc1ccccc1)c1nnc(S(=O)(=O)Cc2cccc(Cl)c2)o1 | -4.264
45 | CNC(=O)CN1CCOCC12CCN(Cc1ccncc1)CC2.O=C(O)C(F)(F)F.O=C(O)C(F)(F)F | -37.23
46 | CCOCC(=O)Nc1nccn1Cc1ccccc1Cl | 94.36

Row | Compound | Percent Effect [%]
47 | O=C(O)C(F)(F)F.O=C(c1c[nH]cn1)N1CCC(F)(F)C2(CCN(c3ncccn3)C2)C1 (configuration not stated) | -10.36
48 | CN1CCN(C2COC3(CCN(Cc4ccc(F)cc4)CC3)C2)CC1.O=C(O)C(F)(F)F.O=C(O)C(F)(F)F.O=C(O)C(F)(F)F (configuration not stated) | -9.014
49 | CNS(=O)(=O)CCNc1cc(C)nc2cc(C)nn12 | 10.96
50 | CN(Cc1cc2n(n1)CCNC2)Cc1n[nH]c2c1CCCCC2 | -10.71
51 | COc1cccc([C@H]2CN(C(=O)c3cc(C)on3)C[C@@H]2N)c1 | -0.4367
52 | CCc1cc(N2CCC(n3cc(C(=O)NC4CC4)nn3)CC2)ncn1 | 51.27
53 | CN(C)CCn1c2c(ccc1=O)CC(NCc1cnn(C)c1)CC2.O=C(O)C(F)(F)F.O=C(O)C(F)(F)F (configuration not stated) | 21.9
54 | Cl.O=C(c1cccc(F)c1)N1CCCC1c1ncc2c(n1)CCNC2 (configuration not stated) | -29.7
55 | O=C(O)C(F)(F)F.O=C(c1cccc(F)c1)N1CCC2(CC1)CC(N1CCOCC1)C2 | -0.407
56 | Cc1ccc(N2CCCC3(COCCN(c4ncccn4)C3)C2)nn1.O=C(O)C(F)(F)F (configuration not stated) | -5.221
57 | Cn1cc(C(=O)N2CC[C@@H]3[C@@H]2CCN3Cc2cccc(F)c2)cn1.O=C(O)C(F)(F)F | 6.285
58 | CNc1cncc(C2CCCN2Cc2ccn(C)n2)n1 (configuration not stated) | -19.6
59 | Cc1cccc(CN2C[C@@H]3CN(C(=O)c4cnoc4C)C[C@@H]3C2=O)n1.O=C(O)C(F)(F)F | -1.837
60 | CCC1CN(C(=O)c2ccc(=O)[nH]n2)CCC(=O)N1Cc1ccccc1 (configuration not stated) | 3.349
61 | CC(C(=O)NN1CCOCC1)n1nc(C(F)(F)F)c(Cl)c1C1CC1 (configuration not stated) | -25.21
62 | CN(C)C(=O)N1CCC[C@]2(C(=O)N(C)C)CN(c3ccccn3)C[C@@H]2C1.O=C(O)C(F)(F)F | -29.23
63 | Cc1nc(CNCc2cccc(OC34CCCN(CC3)C4)c2)n[nH]1 (configuration not stated) | -9.099
64 | O=C(O)C(F)(F)F.O=C(O)C(F)(F)F.O=C(O)C(F)(F)F.O=C1CO[C@@H]2CN(Cc3cccnc3)C[C@H]2N1Cc1ccncc1 | -18.69
65 | CN(C)Cc1cc(=O)n2c(n1)CN(S(=O)(=O)C1CC1)CCC2.O=C(O)C(F)(F)F | 14.69
66 | Cc1cc(CN2CC[C@H]3C[C@H](C(=O)N4CCC(C)CC4)O[C@H]3C2)no1.O=C(O)C(F)(F)F | -0.569
67 | Cc1ccc2nc(CN(C)Cc3n[nH]c4c3CCCCC4)[nH]c2c1C | 106.9
68 | CC(c1cccc(Cl)c1)N(C)CCS(=O)(=O)CCC(N)=O (configuration not stated) | 31.14
69 | CN1Cc2cc(F)ccc2N(CC(O)C(F)(F)F)CCC1=O (configuration not stated) | 54.29

Row | Compound | Percent Effect [%]
70 | OCc1ccc(CN(CCCn2ccnc2)Cc2cccnc2)o1 | 13
71 | CCCc1cncnc1N1CCC(NCc2ccc(O)cc2)CC1 | -4.464
72 | Cc1cccc(CN2C(=O)C[C@@H]3[C@@H]2CCN3Cc2ccsc2)n1.O=C(O)C(F)(F)F.O=C(O)C(F)(F)F | -5.235
73 | C[C@H]1CN(C(=O)c2ccoc2)C[C@@]12CCN(CCN(C)C)C2=O.O=C(O)C(F)(F)F | -17.94
74 | CC(C)NC(=O)c1cc2c(s1)CCN2C(=O)CN(C)C | -7.193
75 | O=C(O)C(F)(F)F.O=C1[C@H]2CN(Cc3nccs3)C[C@H]2CN1c1cncnc1 | -2.915
76 | CN1CC(=O)N(c2ccsc2)CC12CCN(Cc1cnn(C)c1)C2.O=C(O)C(F)(F)F.O=C(O)C(F)(F)F (configuration not stated) | -44.55
77 | CC(C)(C)c1nc(CN2CCc3onc(-c4cccc(F)c4)c3C2)no1 | 31.99
78 | CC(C)(C)n1cc(C(=O)NCCCn2ccnc2)c2cccnc21 | -4.729
79 | CC(C)N(Cc1ccccn1)Cc1nc2c(cnn2C)c(=O)[nH]1 | 66.99
80 | Cc1cnn(CC2CCCN2Cc2ncc(-c3ccccc3)o2)c1 (configuration not stated) | 61.17
81 | Cc1cnn(CCNCc2csc(-c3ncccn3)n2)c1 | -10.75
82 | Cc1cc(C)n(-c2cncc(NCCNC(=O)C(C)C)n2)n1 | -20.98
83 | CCc1ccc(C2CCCN2C(=O)NCC(=O)NCC(C)C)o1 (configuration not stated) | -12.75
84 | Cc1ccc2cc(CN(C)Cc3ccccn3)c(=O)[nH]c2c1 | -6.108
85 | Cc1cc(NCCSc2nccn2C)n2nc(C)c(C)c2n1 | 72.35
86 | CCc1cnc(CN(C(C)=O)C2CCN(CCc3ccccn3)C2)o1 (configuration not stated) | -12.32
87 | CCCOC1CCCN(c2nc(COC)nc3c2cnn3C)C1 (configuration not stated) | 67.42
88 | Cl.N#Cc1cccnc1OC1CCNCC1 | -9.035
89 | c1cnnc(N2CCCC2CNCc2nc(-c3ccco3)no2)c1 (configuration not stated) | 13.72
90 | CC(C)(C)CN1CC(O)CN(C(=O)c2cccc(C(F)(F)F)c2)CC1=O (configuration not stated) | 51.48
91 | CCOCC1CN(Cc2ccoc2)Cc2nn(C)cc21.O=C(O)C(F)(F)F (configuration not stated) | -18.76
92 | CCOCc1nn(C)c2c1CN(Cc1cccs1)CC2.O=C(O)C(F)(F)F | 29.88
